# Screens as filed in PubChem.
# KKLEB cytotox – cytotoxicity in KKLEB CF airway cells, primary screen, cytotoxicity control for CF NF-kB inhibitor project, cell-based, uHTS, fluorescence assay plates | activity change (cytotoxicity), % at 5 µM | KKLEB CF airway cells viability, ATPlite luminescence, overnight; active compounds read low; cells stimulated with P. aeruginosa culture filtrate | 360,000 tested, 0.36% active;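 active = corrected activity change at or below -50% at 5 µM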
# EWS-Fli inh – EWS/Fli-driven NR0B1 reporter inhibitors, primary screen, A673 cells, NR0B1 luciferase, luminescence, MLPCN library; viability-normalised; inhibition, % at 12.6 µM; 350,000 tested, 0.67% active; AID 651661, 2012;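 active = mean inhibition of at least 50% after viability correction, with every replicate also passing that limit; inconclusive = mean reaches 50% but only one of two replicates passes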;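 note: firefly luciferase signal divided by Alamar Blue viability fluorescence both relative to DMSO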
# LGR2 inh – inhibitors of bursicon-induced LGR2 CRE-luciferase signal, primary screen, cell-based, HEK293, CRE-luciferase reporter, bursicon stimulation. 380,000 tested, 0.35% active. inhibition, % at 9.99 µM. Drosophila bursicon receptor LGR2 (rickets). AID 720647, 2013. bursicon-stimulated, 4 h;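 active = drop in luminescence signal, shown as inhibition above about 50% in the replicate tests, limit read from the data, passing the limit was not always enough; inconclusive = probably only some replicates passing the limit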;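 note: agonist challenge used bursicon conditioned medium at about half maximal strength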
# CF NFkB inh – inhibitors of PAF-induced NF-kB signaling, primary screen, cell-based, GFP fluorescence, uHTS | KKLEB NF-kB-GFP reporter, GFP fluorescence overnight | inhibition, % at 5 µM | 360,000 tested, 0.86% active;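 active = at least 50% inhibition at 5 µM, scaled per plate between neutral and stimulator controls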;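 note: PAF is a Pseudomonas aeruginosa culture filtrate used as stimulus; plate controls were PAF-stimulated DMSO wells for no effect and unstimulated DMSO wells for full effect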
# TWEAK Fn14 block – inhibitors of TWEAK-Fn14 signaling, primary screen, luciferase reporter cells, uHTS; TWEAK-stimulated Fn14 reporter cells, luciferase luminescence, 8 h; inhibition, % at 10 µM; 360,000 tested, 2% active; AID 1159606, 2016; in the data active = inhibition above about 50%
# TROY signal inh – inhibitors of TROY-driven NF-kB signaling, primary screen, Q293 LMP1-TROYcd cells, NF-kB luciferase, uHTS; Q293 LMP1-TROYcd NF-kB luciferase reporter, 4 h; inhibition, % at 10 µM; 360,000 tested, 0.98% active; AID 1347056, 2019;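 active = compounds whose plate-normalised and pattern-corrected inhibition of the luciferase reporter signal at the single screening dose is 50% or more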
# Starred values were filed as active, the others as inactive; ? = inconclusive; . = no result shown. Sampled rows, rich in hits. Any-hit rate of the full collection: about 2.6%.
SMILES,KKLEB cytotox,EWS-Fli inh,LGR2 inh,CF NFkB inh,TWEAK Fn14 block,TROY signal inh
Oc1cc(Nc2ccccc2)cc2cccnc12,-19.5,14.7,27.4,77.6*,0.7,8.7
CCCOC(=O)c1ccc(NC(=O)/C=C/c2cccs2)cc1,0.5,.,-42.0,-10.2,31.8,56.0*
Cc1csc(NC(=O)c2ccc(OCC3CCCO3)cc2)n1 (stereo unspecified),-12.6,32.5,?,-2.7,68.6*,23.0
COC(=O)[C@@]1(CCS(=O)(=O)c2ccccc2)COC(c2ccc(OCCCO)cc2)=N1,.,79.8*,.,.,.,.
Cc1ccc(OCCN2CCN(c3ncnc4sc(C)c(C)c34)CC2)cc1,-16.7,.,.,2.5,50.4*,38.6
CC1CCC(C(C)C)C(OC(=O)Cn2c(-c3ccc(Cl)cc3)[n+](C)c3ccccc32)C1 (stereo unspecified),-58.0*,22.6,16.8,55.8*,59.2*,18.8
CCOc1ncccc1C(=O)Nc1ccc(C)c(S(=O)(=O)N2CCCCCC2)c1,-5.3,21.8,5.6,8.5,62.6*,27.6
O=C(CCN1C(=O)C2CCCCC2C1=O)Nc1nc2ccc(F)cc2s1 (stereo unspecified),3.4,37.4,7.1,12.1,72.4*,72.6*
CC1(C)CC2CC(C)(CN2C(=O)c2ccccc2)C1 (stereo unspecified),-5.3,-5.9,4.5,4.5,-2.7,8.2
COc1ccc(/C=N/NC(=O)c2cc(C)n(-c3ccccc3)c2C)cc1OC,0.7,-29.4,-17.3,9.7,14.1,61.6*
CCOC(=O)N1CCN(C2=C(NS(=O)(=O)c3ccccc3)C(=O)c3ccccc3C2=O)CC1,-4.9,-8.1,11.9,10.9,0.4,-2.7
CN1C(=O)c2cc(NC(=O)c3ccc(F)cc3)ccc2OC[C@H]2O[C@H](CC(=O)NCC3CCCCC3)CC[C@H]21,.,19.6,-1.2,.,.,.
NS(=O)(=O)c1cc(C(=O)OCC(=O)Nc2ccccc2[N+](=O)[O-])ccc1Cl,-2.2,5.0,-6.1,-0.3,-14.7,-9.7
COc1ccc(N=CC2=C(O)c3ccccc3C2=O)c(OC)c1,-77.3*,.,.,-14.6,102.4*,82.9*
COc1cc(OC)cc(C(=O)c2c(C)c(C#N)c3ccccn23)c1,-17.1,58.3*,-1.2,32.3,9.6,-24.2
CCCCC(=NCCc1c(C)[nH]c2ccccc12)C1=C(O)CC(c2ccccc2)CC1=O (stereo unspecified),-19.8,50.8*,12.0,12.9,17.7,15.3
CCN(CC)c1ccc(/C=C2\C(=O)N(c3nnc(C)c(=O)[nH]3)N=C2C)cc1,-3.2,18.5,-0.8,-8.1,74.8*,-20.4
O=C(NCc1nc2ccccc2[nH]1)C1=C[C@@H](c2csc3ccccc23)C[C@@H](OCc2ccc(CO)cc2)O1,3.8,-5.8,3.9,-6.0,56.6*,38.3
Cc1c(/C(O)=C2/C(=O)C(=O)N(CCN3CCOCC3)C2c2ccco2)cnn1-c1ccccc1 (stereo unspecified),-1.9,13.8,29.3,-0.7,85.4*,74.0*
O=C(NC1CCCC1)c1sc(=S)n2c1[nH]c(=O)c1ccccc12,-25.0,.,.,46.6,-3.5,71.6*
COc1ccc(NC(=O)CSc2nc3nc(-c4cccs4)cc(C(F)(F)F)c3c(=O)[nH]2)c(OC)c1,7.2,2.0,-18.1,-27.4,-7.2,17.1
C[C@H]1CN([C@@H](C)CO)C(=O)Cc2cc(NC(=O)CCC(F)(F)F)ccc2O[C@H]1CN(C)S(=O)(=O)c1ccc(Cl)cc1,-23.1,55.9*,4.8,19.1,11.6,12.2
Cc1cccc(C(=O)Nc2nc(C)c(C(=O)Nc3ccc4c(c3)CCC4)s2)c1,-5.9,.,-44.4,23.9,52.0*,7.7
C[C@@H]1CN([C@H](C)CO)C(=O)Cc2cc(NS(=O)(=O)c3ccccc3)ccc2O[C@@H]1CN(C)Cc1ccc(C(=O)Nc2ccccc2N)cc1,.,36.3,15.3,.,.,.
O=C(Oc1ccc2ccccc2c1Br)N1CCCCCC1,-13.4,.,.,-7.4,64.5*,66.5*
SMILES,KKLEB cytotox,EWS-Fli inh,LGR2 inh,CF NFkB inh,TWEAK Fn14 block,TROY signal inh
O=C(N/N=C/c1ccncc1)c1cc2c(ccc3ccccc32)o1,-37.8,.,.,25.6,2.4,.
Cc1ccc2nc(NC(=S)NC(=O)c3cccs3)sc2c1,-9.3,.,.,-15.6,42.7,54.0*
COC(=O)c1c(-c2ccccc2)[nH]c(-c2nccc3ccccc23)c1C(=O)OC,-17.9,-5.6,-21.4,10.4,15.1,3.4
c1ccc(-c2cc3c(N4CCN(c5ccccc5)CC4)ncnc3s2)cc1,9.6,5.7,-41.3,8.4,42.5,27.0
Cc1ccccc1OCCOC(=O)c1c(-c2ccccc2)noc1C,-14.5,58.2*,-7.3,18.3,13.9,23.9
CCCCCCN(C(=O)CCCCCN1C(=O)NC(c2cccc([N+](=O)[O-])c2)C(C(=O)OCc2ccccc2)=C1C)C(C(=O)NCCCC)c1ccc(OCC(=O)OC)c(C(=O)OC)c1 (stereo unspecified),.,69.4*,-12.7,.,.,.
C/C(=N\NC(=O)c1cc(C)[nH]n1)c1cccs1,-4.1,-81.1,.,14.6,18.8,-38.5
O=C(Nc1cc(Sc2nc3ccccc3s2)cc([N+](=O)[O-])c1)c1cccc(F)c1F,-5.7,.,-3.0,11.5,57.9*,23.9
C[C@@H]1CN([C@H](C)CO)C(=O)c2cc(-c3ccncc3)cnc2O[C@H]1CN(C)S(=O)(=O)c1ccccc1,.,3.2,5.6,.,.,.
O=C(COC(=O)c1ccc([N+](=O)[O-])cc1)Nc1cccnc1Cl,26.3,.,-11.9,-27.6,21.9,-8.7
COc1ccc(S(=O)(=O)N(C)C[C@H]2OCCCC[C@H](C)Oc3ccc(NC(=O)Nc4ccc5c(c4)OCO5)cc3C(=O)N([C@H](C)CO)C[C@@H]2C)cc1,.,2.4,14.5,.,.,.
COC(=O)c1cc(C(=O)N2CCN(c3ccccc3OC)CC2)cc([N+](=O)[O-])c1,-25.1,55.4*,24.9,28.8,-0.6,19.6
COCC(=O)Nc1ccc2c(c1)OC[C@@H](C)N(Cc1ccccc1OC)C[C@H](C)[C@H](OC)CN(C)C2=O,.,6.6,-1.6,.,.,.
C[C@@H]1CCCCO[C@@H](CN(C)CC2CCCCC2)[C@@H](C)CN([C@H](C)CO)C(=O)c2cc(NS(=O)(=O)c3ccc(Cl)cc3)ccc2O1,15.8,5.9,.,-23.8,1.6,16.5
O=C(c1cc2nc(-c3ccc(F)cc3)cc(C(F)(F)F)n2n1)N1CCCCC1c1cccnc1 (stereo unspecified),-10.1,25.3,12.0,31.3,61.4*,45.2
CCc1ccc(OCCCC(=O)Nc2ccc(S(=O)(=O)Nc3cc(C)nc(C)n3)cc2)cc1,8.7,3.8,-34.0,-14.5,54.9*,17.9
CC(C)C#Cc1cnc2c(c1)C(=O)N([C@H](C)CO)C[C@H](C)[C@@H](CN(C)C(=O)c1cccc(F)c1)O2,.,-7.0,-9.0,.,.,.
COc1ccc2c3c(n(C)c2c1)[C@@H](CO)N(C)CC31CCN(S(=O)(=O)c2cn(C)cn2)CC1,.,15.9,-8.6,.,.,.
COC(=O)c1sccc1NC(=O)CSc1ccccc1NS(=O)(=O)c1ccc(F)cc1,4.7,.,.,1.0,19.7,38.8
COc1ccc(OC)c(N=Nc2c(O)c3ccccc3[nH]c2=O)c1,-19.5,-7.7,-0.8,5.7,19.3,26.8
CC(C)CC(=O)/C=C/n1c(=S)oc2ccccc21,-76.9*,.,-27.6,91.8*,98.6*,14.7
